Assay results: PubChem BioAssay (Tox21)
Records with an inconclusive call do not appear. Activity calls are given as the source filed them. Unless noted, calls follow the shape of the dose curve; as a rule, active = well fitted curve in the direction sought with a large enough effect in the repeat runs; inconclusive = weak or mixed curves; inactive = no such curve, though single readings can be large; an effect the other way counts as inactive or inconclusive.

Tests used:
[1] = target: Aryl hydrocarbon receptor (Homo sapiens) (UniProt P35869); experiment: qHTS assay to identify small molecule that activate the aryl hydrocarbon receptor (AhR) signaling pathway (AID 743085); also: nearly all actives have a fitted effect of over 15% in size; also: potency is read from the fitted curve at half-maximal effect;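 as to activation: HG2L7.5c1 human HepG2 liver cells with stably integrated DRE-driven firefly reporter; series mostly up to about 70 µM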
Outline: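 24 h compound exposure, 37C, HepG2-derived HG2L7.5c1 cells with DRE-responsive luciferase. Readouts: fluorescence viability, then luminescence at room temperature after 30 min.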

[2] = qHTS assay to identify small molecule that activate the aryl hydrocarbon receptor (AhR) signaling pathway - cell viability counter screen (AID 743086);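 also: HepG2 liver cells carrying the AhR DRE luciferase reporter; series mostly up to about 70 µM; nearly all actives have a fitted effect of over 45% in size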
Outline: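 HepG2-AhR-luc (HG2L7.5c1) cells, 4000/well, treated 24 h at 37 C with compound; viability measured as CellTiter-Fluor fluorescence after 30 min in the same wells as the luciferase read.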

[3] = target: Peroxisome proliferator-activated receptor gamma (Homo sapiens) (UniProt P37231); experiment: qHTS assay to identify small molecule agonists of the peroxisome proliferator-activated receptor gamma (PPARg) signaling pathway (AID 743094; active = well fitted activation curve with a large enough effect in the signal ratio in the repeat runs, not every such curve was filed as active; the % refers to the signal ratio)
Outline: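 HEK293H PPARg-bla cells, 5 h settle at 37C/5% CO2; compound (DMSO) 17 h, 37C; B/G FRET substrate 1 h RT; fluorescence intensity read-out. qHTS format.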

[4] = target: Peroxisome proliferator-activated receptor gamma (Homo sapiens) (UniProt P37231); experiment: qHTS assay to identify small molecule antagonists of the peroxisome proliferator-activated receptor gamma (PPARg) signaling pathway (AID 743191; calls by dose curve; also: series mostly up to about 63 µM; nearly all actives have a fitted effect of over 30% in size)
Outline: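 GeneBLAzer PPARg UAS-bla HEK293H cells, 5 h post-plating, exposed to compounds 17 h at 37C. LiveBLAzer B/G FRET substrate added for 1 h at room temperature; beta-lactamase reporter read by fluorescence intensity.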

[5] = qHTS assay to identify small molecule antagonists of the peroxisome proliferator-activated receptor gamma (PPARg) signaling pathway - cell viability counter screen (AID 743194); also: nearly all actives have a fitted effect of over 55% in size
Outline: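 Cytotoxicity counter screen in PPARg-bla HEK293H cells, same wells as reporter assay. Compounds plus 50 nM rosiglitazone (final) for 17 h at 37 C, then viability read by CellTiter-Glo luminescence.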

[6] = qHTS assay for small molecule agonists of the antioxidant response element (ARE) signaling pathway - cell viability counter screen (AID 743203; calls by dose curve; also: nearly all actives have a fitted effect of over 55% in size)
Outline: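 Luminescence read-out (CellTiter-Glo, 30 min at room temperature) measured cell viability in the same wells as the ARE beta-lactamase reporter. HepG2 ARE-bla cells were treated with compounds for 16 hrs at 37C/5% CO2.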

[7] = qHTS assay for small molecule activators of the heat shock response signaling pathway - cell viability counter screen (AID 743209); also: nearly all actives have a fitted effect of over 50% in size
Outline: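 HSE-bla HeLa; 1500 cells/well; overnight 37 C, 5% CO2; compound 5 h 37 C; LiveBLAzer B/G substrate 2.5 h RT; CellTiter-Glo 30 min RT; luminescence.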

[8] = qHTS assay for small molecule activators of the heat shock response signaling pathway (AID 743210; active = well fitted activation curve with a large enough effect in the signal ratio in the repeat runs, with a control signal flat, not every such curve was filed as active; the % refers to the signal ratio;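 also: HeLa cells with beta-lactamase reporter driven by heat shock elements; series mostly up to about 63 µM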)
Outline: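 Beta-lactamase reporter read-out: FRET substrate fluorescence after 2.5 h at RT, following 5 h compound treatment at 37 C of HeLa cells carrying HSE-driven bla reporter; quantitative HTS format.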

[9] = qHTS assay to identify small molecule agonists of the peroxisome proliferator-activated receptor delta (PPARd) signaling pathway - cell viability counter screen (AID 743211); also: nearly all actives have a fitted effect of over 55% in size
Outline: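 Luminescent ATP viability assay (CellTiter-Glo, 30 min RT) in UAS-bla HEK293H cells carrying the PPAR delta reporter construct, 3000 cells/well, after a 17 h compound treatment at 37 C.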

[10] = target: Peroxisome proliferator-activated receptor delta (Homo sapiens) (UniProt Q03181); experiment: qHTS assay to identify small molecule agonists of the peroxisome proliferator-activated receptor delta (PPARd) signaling pathway (AID 743212; calls by dose curve)
Outline: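 Read-out: beta-lactamase FRET fluorescence after 2 h room-temperature incubation with LiveBLAzer B/G substrate. Cells were HEK293H carrying a UAS-bla reporter for PPARd, treated at 37 C with DMSO-dissolved compounds.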

[11] = qHTS assay to identify small molecule antagonists of the peroxisome proliferator-activated receptor delta (PPARd) signaling pathway - cell viability counter screen (AID 743213); also: nearly all actives have a fitted effect of over 50% in size
Outline: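 PPARd-bla HEK293H cells (3000/well) got compound plus 300 nM L165041 agonist for 17 h at 37 C. Viability in the same wells came from CellTiter-Glo luminescence after 30 min at room temperature.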

[12] = target: Peroxisome proliferator-activated receptor delta (Homo sapiens) (UniProt Q03181); experiment: qHTS assay to identify small molecule antagonists of the peroxisome proliferator-activated receptor delta (PPARd) signaling pathway (AID 743215; active = well fitted inhibition curve with a large enough effect in the signal ratio in the repeat runs, not every such curve was filed as active; the % refers to the signal ratio;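 also: cells stimulated with agonist L165041 at 300 nM final during compound exposure; series mostly up to about 62 µM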)
Outline: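 HEK293H GeneBLAzer PPARd UAS-bla reporter cells; cpd + L165041 300 nM final, 17 h 37 C; LiveBLAzer B/G FRET substrate 2 h RT; fluorescence intensity read-out. Antagonist mode.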

[13] = qHTS assay to identify small molecule agonists of the farnesoid-X-receptor (FXR) signaling pathway - cell viability counter screen (AID 743218); also: nearly all actives have a fitted effect of over 45% in size
Outline: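 Luminescence from CellTiter-Glo, read after 30 min at RT, reports viability of GeneBLAzer FXR-UAS-bla HEK 293T cells treated 16 h with compounds in the wells used for the beta-lactamase reporter.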

[14] = target: Vitamin D3 receptor (Homo sapiens) (UniProt P11473); experiment: qHTS assay to identify small molecule agonists of the vitamin D receptor (VDR) signaling pathway (AID 743222; calls by dose curve)
Outline: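 Beta-lactamase reporter readout (LiveBLAzer B/G FRET, 2 h RT) in VDR-bla cells after 16 h compound treatment at 37C, 5% CO2; cells pre-incubated 4 h before pin transfer of DMSO solutions.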

[15] = target: Vitamin D3 receptor (Homo sapiens) (UniProt P11473); experiment: qHTS assay to identify small molecule antagonists of the vitamin D receptor (VDR) signaling pathway (AID 743223; active = well fitted inhibition curve with a large enough effect in the signal ratio in the repeat runs, not every such curve was filed as active; the % refers to the signal ratio)
Outline: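 Agonist 1alpha,25-dihydroxyvitamin D3 (3 nM in well) was added with each compound to VDR-bla cells preincubated 4 h. Cells stood 16 h at 37C, then FRET substrate 2 h at room temperature; fluorescence intensity recorded.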

[16] = qHTS assay to identify small molecule agonists of the vitamin D receptor (VDR) signaling pathway - cell viability counter screen (AID 743224); also: series mostly up to about 63 µM; nearly all actives have a fitted effect of over 50% in size
Outline: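 Cytotoxicity counter screen: VDR-bla cells, 16 h compound exposure at 37C, 5% CO2; CellTiter-Glo luminescence, 30 min RT, same wells as bla read.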

[17] = qHTS assay for small molecule agonists of the antioxidant response element (ARE) signaling pathway (AID 743202; active = well fitted activation curve with a large enough effect in the signal ratio in the repeat runs, not every such curve was filed as active; the % refers to the signal ratio)
Outline: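 HepG2 ARE-bla reporter line, 2,000 cells/well; 5 h preincubation 37 C/5% CO2; compound (DMSO) 16 h 37 C; B/G FRET substrate 2 h RT; fluorescence intensity.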

[18] = target: Bile acid receptor (Homo sapiens) (UniProt Q96RI1); experiment: qHTS assay to identify small molecule antagonists of the farnesoid-X-receptor (FXR) signaling pathway (AID 743217; active = well fitted inhibition curve with a large enough effect in the signal ratio in the repeat runs, not every such curve was filed as active; the % refers to the signal ratio)
Outline: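 Read-out: beta-lactamase FRET fluorescence (LiveBLAzer B/G substrate, 2 h, room temperature) in GeneBLAzer FXR-UAS-bla HEK 293T cells. Compounds were co-dosed with 50 uM chenodeoxycholic acid (final) and incubated 16 h at 37 °C.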

[19] = target: Bile acid receptor (Homo sapiens) (UniProt Q96RI1); experiment: qHTS assay to identify small molecule agonists of the farnesoid-X-receptor (FXR) signaling pathway (AID 743220; active = well fitted activation curve with a large enough effect in the signal ratio in the repeat runs, not every such curve was filed as active; the % refers to the signal ratio)
Outline: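 FXR-UAS-bla HEK 293T cells carrying a UAS-driven beta-lactamase reporter were plated for 5 h at 37C/5% CO2, then exposed to DMSO-dissolved Tox21 10K compounds for 16 h at 37C. A LiveBLAzer B/G FRET substrate was loaded for 2 h at room temperature before fluorescence reading.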

[20] = qHTS assay to identify small molecule antagonists of the farnesoid-X-receptor (FXR) signaling pathway - cell viability counter screen (AID 743221; active = well fitted cell-killing curve with a large enough effect in the repeat runs, not every such curve was filed as active; also: nearly all actives have a fitted effect of over 50% in size)
Outline: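 In GeneBLAzer FXR-UAS-bla HEK 293T cells stimulated with 50 uM chenodeoxycholic acid (final), compounds acted for 16 h at 37 C. Viability was assessed afterwards by CellTiter-Glo luminescence.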

Measured: Potency

Bile acid receptor (Homo sapiens), sequence (Q96RI1 whole entry, looked up): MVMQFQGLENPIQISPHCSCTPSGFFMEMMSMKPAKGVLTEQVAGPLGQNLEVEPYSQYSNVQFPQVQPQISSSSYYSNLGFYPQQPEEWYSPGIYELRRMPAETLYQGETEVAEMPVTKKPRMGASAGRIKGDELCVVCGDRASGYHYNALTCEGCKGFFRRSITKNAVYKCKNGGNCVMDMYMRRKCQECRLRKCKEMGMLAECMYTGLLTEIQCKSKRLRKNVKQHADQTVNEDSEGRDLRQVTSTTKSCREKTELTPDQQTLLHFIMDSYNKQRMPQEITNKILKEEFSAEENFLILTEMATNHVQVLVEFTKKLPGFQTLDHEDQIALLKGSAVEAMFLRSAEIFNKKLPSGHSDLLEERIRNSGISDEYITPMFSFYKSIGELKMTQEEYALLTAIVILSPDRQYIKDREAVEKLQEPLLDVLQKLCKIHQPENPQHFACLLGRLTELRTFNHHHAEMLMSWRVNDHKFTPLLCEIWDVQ
Aryl hydrocarbon receptor (Homo sapiens), sequence (P35869 whole entry, looked up): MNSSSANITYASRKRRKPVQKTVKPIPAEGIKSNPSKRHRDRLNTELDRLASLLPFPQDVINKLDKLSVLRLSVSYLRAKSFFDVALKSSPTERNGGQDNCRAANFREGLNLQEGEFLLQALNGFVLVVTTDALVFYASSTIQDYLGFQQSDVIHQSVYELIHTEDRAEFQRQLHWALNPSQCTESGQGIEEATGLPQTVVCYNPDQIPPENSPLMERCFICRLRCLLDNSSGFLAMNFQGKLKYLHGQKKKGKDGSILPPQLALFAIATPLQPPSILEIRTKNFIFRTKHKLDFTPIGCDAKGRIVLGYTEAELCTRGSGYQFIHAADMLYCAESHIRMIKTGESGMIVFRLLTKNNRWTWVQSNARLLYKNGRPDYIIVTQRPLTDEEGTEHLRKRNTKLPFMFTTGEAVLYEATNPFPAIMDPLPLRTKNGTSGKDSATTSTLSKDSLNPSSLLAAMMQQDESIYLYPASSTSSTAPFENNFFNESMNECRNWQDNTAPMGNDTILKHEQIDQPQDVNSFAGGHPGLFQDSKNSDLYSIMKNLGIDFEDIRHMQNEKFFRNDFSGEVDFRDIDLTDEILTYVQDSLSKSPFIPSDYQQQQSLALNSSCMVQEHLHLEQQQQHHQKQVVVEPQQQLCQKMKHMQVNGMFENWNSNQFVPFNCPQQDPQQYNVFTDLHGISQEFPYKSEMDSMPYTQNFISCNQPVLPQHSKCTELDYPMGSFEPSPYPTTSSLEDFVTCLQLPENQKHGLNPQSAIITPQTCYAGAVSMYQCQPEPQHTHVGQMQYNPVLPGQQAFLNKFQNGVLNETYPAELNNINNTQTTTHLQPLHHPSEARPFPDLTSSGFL
Peroxisome proliferator-activated receptor gamma (Homo sapiens), sequence (P37231 whole entry, looked up): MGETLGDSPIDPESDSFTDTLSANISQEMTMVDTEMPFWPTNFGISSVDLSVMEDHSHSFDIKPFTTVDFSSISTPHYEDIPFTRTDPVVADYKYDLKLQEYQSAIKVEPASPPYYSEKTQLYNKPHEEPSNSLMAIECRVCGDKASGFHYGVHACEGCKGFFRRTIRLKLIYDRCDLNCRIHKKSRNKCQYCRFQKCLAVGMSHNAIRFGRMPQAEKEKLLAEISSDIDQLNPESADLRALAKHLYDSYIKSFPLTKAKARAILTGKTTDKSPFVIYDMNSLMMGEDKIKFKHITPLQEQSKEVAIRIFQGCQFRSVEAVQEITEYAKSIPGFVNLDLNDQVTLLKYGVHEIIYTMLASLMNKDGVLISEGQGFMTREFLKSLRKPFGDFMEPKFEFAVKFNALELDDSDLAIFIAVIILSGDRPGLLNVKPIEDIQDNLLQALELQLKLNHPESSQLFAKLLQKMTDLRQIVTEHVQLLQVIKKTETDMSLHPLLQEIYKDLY
Peroxisome proliferator-activated receptor delta (Homo sapiens), sequence (Q03181 whole entry, looked up): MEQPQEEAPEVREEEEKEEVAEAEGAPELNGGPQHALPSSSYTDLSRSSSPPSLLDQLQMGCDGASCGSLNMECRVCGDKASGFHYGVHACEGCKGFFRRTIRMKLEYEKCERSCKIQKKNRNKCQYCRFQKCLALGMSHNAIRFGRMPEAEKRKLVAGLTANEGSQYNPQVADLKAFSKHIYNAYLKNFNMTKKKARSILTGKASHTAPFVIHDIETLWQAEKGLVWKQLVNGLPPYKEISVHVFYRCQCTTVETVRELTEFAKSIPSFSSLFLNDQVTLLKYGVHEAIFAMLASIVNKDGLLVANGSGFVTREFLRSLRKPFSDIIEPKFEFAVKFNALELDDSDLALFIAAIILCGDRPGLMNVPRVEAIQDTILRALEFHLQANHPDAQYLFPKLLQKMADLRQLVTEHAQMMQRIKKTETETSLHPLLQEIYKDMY
Vitamin D3 receptor (Homo sapiens), sequence (P11473 whole entry, looked up): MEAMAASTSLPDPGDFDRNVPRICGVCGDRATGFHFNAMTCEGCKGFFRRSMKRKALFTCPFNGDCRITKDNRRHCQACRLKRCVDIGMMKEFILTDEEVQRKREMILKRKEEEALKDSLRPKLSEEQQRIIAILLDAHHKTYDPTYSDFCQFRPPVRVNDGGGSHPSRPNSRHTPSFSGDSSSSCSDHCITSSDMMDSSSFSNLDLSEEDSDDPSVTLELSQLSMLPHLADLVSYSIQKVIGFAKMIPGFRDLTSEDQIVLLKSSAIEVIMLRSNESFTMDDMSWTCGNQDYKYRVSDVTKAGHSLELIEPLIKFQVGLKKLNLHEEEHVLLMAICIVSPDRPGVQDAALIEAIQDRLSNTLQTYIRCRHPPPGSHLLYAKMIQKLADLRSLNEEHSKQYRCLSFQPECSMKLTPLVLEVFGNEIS

CCCOc1ccc(C(=O)OCCN(CC)CC)cc1N
active: [1] 1330 nM
inactive: [2] | [3] | [4] | [5] | [6] | [7] | [8] | [9] | [10] | [11] | [12] | [13] | [14] | [15] | [16]

O=S(=O)(O)c1ccc(Cl)cc1
inactive: [1] | [2] | [3] | [5] | [17] | [6] | [7] | [8] | [9] | [10] | [11] | [12] | [18] | [13] | [19] | [20] | [14] | [15] | [16]

Cc1cc(O)c(Cl)cc1C
inactive: [1] | [2] | [3] | [5] | [17] | [6] | [7] | [8] | [9] | [10] | [11] | [12] | [18] | [13] | [19] | [14] | [15] | [16]

C=CCON/C(CCC)=C1\C(=O)CC(C)(C)C(C(=O)OC)=C1O
inactive: [1] | [2] | [3] | [4] | [17] | [6] | [7] | [8] | [9] | [10] | [11] | [12] | [18] | [13] | [20] | [14] | [15] | [16]

O=C(O)/C=C(\CC(=O)O)C(=O)O
inactive: [1] | [2] | [3] | [5] | [17] | [6] | [7] | [8] | [9] | [10] | [11] | [12] | [18] | [13] | [19] | [20]

CCCCCCCCOCCC#N
inactive: [1] | [2] | [3] | [4] | [6] | [7] | [8] | [9] | [11] | [13] | [20] | [14] | [16]

CC1=C(O)C(=O)CO1
inactive: [1] | [2] | [3] | [4] | [5] | [6] | [7] | [8] | [9] | [10] | [11] | [12] | [13] | [20] | [15] | [16]

C=CC(=O)OCC[N+](C)(C)C
inactive: [1] | [2] | [3] | [4] | [5] | [6] | [7] | [8] | [10] | [12] | [18] | [13] | [19] | [20] | [14] | [15] | [16]

O=Cc1ccccc1S(=O)(=O)O
inactive: [1] | [2] | [3] | [5] | [17] | [6] | [7] | [8] | [9] | [10] | [11] | [12] | [13] | [20] | [14] | [16]

C=CCN1CCc2nc(N)sc2CC1
inactive: [1] | [2] | [3] | [4] | [5] | [17] | [8] | [10] | [11] | [12] | [13] | [20] | [14] | [15] | [16]

O=P(O)(O)C(O)(Cc1cccnc1)P(=O)(O)O
inactive: [1] | [2] | [3] | [5] | [17] | [6] | [7] | [8] | [9] | [10] | [11] | [12] | [18] | [13] | [19] | [20] | [14] | [16]

O=C1c2ccccc2C(=O)N1CO
inactive: [1] | [2] | [3] | [4] | [17] | [6] | [7] | [8] | [9] | [10] | [12] | [13] | [20] | [16]

COC(=O)c1ccccc1Cl
inactive: [1] | [2] | [3] | [4] | [5] | [17] | [6] | [9] | [10] | [11] | [12] | [13] | [14] | [16]

CN(C)CCc1c[nH]c2ccc(CS(=O)(=O)N3CCCC3)cc12
inactive: [1] | [2] | [3] | [5] | [17] | [6] | [7] | [8] | [9] | [10] | [11] | [12] | [13] | [20] | [14] | [15] | [16]

CCOC(=O)COc1ccc2c(C)c(CCN(CC)CC)c(=O)oc2c1Cl
inactive: [1] | [2] | [3] | [4] | [17] | [6] | [9] | [11] | [18] | [13] | [19] | [20] | [14] | [16]

C=C(C)C(=O)OCCOC1CC2CC1C1C=CCC21 (centres undefined)
inactive: [1] | [2] | [3] | [4] | [17] | [6] | [7] | [8] | [10] | [11] | [12] | [18] | [13] | [19] | [20] | [14] | [16]

CC(=O)Nc1ccc(OCCOCCOc2ccc(NC(C)=O)cc2)cc1
inactive: [1] | [2] | [3] | [4] | [17] | [6] | [9] | [11] | [13] | [20] | [16]
